Results reported in paper PMC7862700, “An all-to-all approach to the identification of sequence-specific readers for epigenetic DNA modifications on cytosine”.

Key:
Assay in all cases: DAPPL (digital affinity profiling via proximity ligation, sequencing); 10 mM Tris-HCl pH 7.5, 50 mM NaCl, 1 mM DTT, 4% glycerol, room temperature, 30 min; GST-TFs on glutathione beads, 16-mer random dsDNA library, 0.1% formaldehyde crosslink after washing; high values mean tight binding
FLI1 = biological target: T1, FLI1 (Homo sapiens, UniProt Q01543 1-452); conditions: protein: recombinant; tags: N-terminal GST; dsDNA, one strand shown
T1 sequence: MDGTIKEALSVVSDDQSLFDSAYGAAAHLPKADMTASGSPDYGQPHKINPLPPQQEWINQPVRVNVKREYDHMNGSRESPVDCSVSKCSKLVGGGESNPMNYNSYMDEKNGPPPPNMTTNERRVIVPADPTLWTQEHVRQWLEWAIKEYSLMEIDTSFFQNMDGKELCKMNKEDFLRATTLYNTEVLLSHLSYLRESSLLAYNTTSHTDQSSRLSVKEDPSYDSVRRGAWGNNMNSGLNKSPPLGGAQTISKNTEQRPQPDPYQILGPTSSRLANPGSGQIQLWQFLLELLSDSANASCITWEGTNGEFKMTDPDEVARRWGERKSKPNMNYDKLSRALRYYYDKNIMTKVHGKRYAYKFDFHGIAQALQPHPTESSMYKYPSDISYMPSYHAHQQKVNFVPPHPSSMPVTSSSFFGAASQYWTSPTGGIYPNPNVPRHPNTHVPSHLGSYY
Method in brief: (§1)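 Yeast served to express human transcription factors as GST fusions, which were then captured on glutathione beads and labelled with DNA barcodes. Pooled with a tag-only sample, they were incubated with 200 nmole of a 16-mer random double-stranded DNA library for 30 min at room temperature in Tris/NaCl/DTT/glycerol buffer, washed, crosslinked with 0.1% formaldehyde, ligated by proximity, amplified by PCR and sequenced. Dividing each hexamer's read frequency for a factor by its frequency for the tag-only sample gives the binding signal.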

ELK1 = biological target: T2, ELK1 (Homo sapiens, UniProt P19419 1-428); conditions: protein: recombinant; tags: N-terminal GST; dsDNA, one strand shown
T2 sequence: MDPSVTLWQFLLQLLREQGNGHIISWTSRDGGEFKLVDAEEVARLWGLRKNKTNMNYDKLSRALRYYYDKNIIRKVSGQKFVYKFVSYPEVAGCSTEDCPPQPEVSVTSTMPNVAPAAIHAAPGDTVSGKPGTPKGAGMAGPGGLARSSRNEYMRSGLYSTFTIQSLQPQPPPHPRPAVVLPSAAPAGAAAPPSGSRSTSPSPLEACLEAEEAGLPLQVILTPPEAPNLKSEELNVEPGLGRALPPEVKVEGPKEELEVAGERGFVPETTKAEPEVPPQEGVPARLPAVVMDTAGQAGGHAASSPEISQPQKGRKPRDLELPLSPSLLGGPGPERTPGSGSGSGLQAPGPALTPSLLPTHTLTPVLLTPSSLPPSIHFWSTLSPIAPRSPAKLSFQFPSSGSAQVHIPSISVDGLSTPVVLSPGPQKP
Method in brief: as §1

GABPA = biological target: T3, GABPA (Homo sapiens, UniProt Q06546 1-454); conditions: protein: recombinant; tags: N-terminal GST; dsDNA, one strand shown
T3 sequence: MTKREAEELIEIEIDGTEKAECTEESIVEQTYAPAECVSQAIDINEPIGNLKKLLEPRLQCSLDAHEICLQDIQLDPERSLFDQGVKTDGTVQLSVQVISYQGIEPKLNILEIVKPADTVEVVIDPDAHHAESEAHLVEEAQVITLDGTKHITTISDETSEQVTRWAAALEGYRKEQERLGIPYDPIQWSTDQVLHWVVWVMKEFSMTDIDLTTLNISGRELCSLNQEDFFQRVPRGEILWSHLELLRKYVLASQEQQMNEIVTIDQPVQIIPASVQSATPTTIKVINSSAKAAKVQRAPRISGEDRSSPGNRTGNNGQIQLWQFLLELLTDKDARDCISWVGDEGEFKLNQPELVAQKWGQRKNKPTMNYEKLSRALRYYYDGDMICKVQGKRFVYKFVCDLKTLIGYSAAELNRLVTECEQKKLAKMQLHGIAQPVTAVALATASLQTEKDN
Method in brief: as §1

ERG = biological target: T4, ERG (Homo sapiens, UniProt P11308 1-479); conditions: protein: recombinant; tags: N-terminal GST; dsDNA, one strand shown
T4 sequence: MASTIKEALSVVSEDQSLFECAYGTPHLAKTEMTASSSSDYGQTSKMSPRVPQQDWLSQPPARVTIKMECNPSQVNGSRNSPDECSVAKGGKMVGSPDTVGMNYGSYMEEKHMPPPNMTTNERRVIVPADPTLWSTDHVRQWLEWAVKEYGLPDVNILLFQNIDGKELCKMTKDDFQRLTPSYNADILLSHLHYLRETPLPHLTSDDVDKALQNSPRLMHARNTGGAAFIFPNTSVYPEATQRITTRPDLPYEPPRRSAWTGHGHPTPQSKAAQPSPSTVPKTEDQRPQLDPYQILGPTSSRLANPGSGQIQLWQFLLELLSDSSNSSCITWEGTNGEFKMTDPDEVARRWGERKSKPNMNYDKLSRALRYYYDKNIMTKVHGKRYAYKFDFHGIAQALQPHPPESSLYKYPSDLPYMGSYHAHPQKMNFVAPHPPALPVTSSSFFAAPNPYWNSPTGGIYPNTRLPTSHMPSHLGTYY
Method in brief: as §1

ELF1 = ELF1 (Homo sapiens, UniProt P32519 1-619); conditions: protein: recombinant; tags: N-terminal GST; dsDNA, one strand shown
Chain of ELF1 (P32519 whole entry): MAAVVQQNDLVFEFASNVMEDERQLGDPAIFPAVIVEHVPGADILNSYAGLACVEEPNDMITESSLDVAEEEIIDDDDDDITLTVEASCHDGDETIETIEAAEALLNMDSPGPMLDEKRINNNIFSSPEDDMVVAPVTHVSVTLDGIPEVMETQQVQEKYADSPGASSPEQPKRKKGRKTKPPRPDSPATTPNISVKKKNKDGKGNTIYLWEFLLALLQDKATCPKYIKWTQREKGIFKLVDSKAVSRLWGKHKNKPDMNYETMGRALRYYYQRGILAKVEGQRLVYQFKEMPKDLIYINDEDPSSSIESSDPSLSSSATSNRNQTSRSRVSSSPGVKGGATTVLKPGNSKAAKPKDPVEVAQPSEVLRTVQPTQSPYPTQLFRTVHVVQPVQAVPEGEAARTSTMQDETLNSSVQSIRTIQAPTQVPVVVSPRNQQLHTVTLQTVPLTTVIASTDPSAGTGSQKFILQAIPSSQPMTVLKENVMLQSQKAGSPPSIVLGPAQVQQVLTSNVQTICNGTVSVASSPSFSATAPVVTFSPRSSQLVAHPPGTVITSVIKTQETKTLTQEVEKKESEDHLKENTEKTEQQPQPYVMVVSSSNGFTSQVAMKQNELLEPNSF
Method in brief: as §1

EHF = biological target: T5, EHF (Homo sapiens, UniProt Q9NZC4 1-300); conditions: protein: recombinant; tags: N-terminal GST; dsDNA, one strand shown
T5 sequence: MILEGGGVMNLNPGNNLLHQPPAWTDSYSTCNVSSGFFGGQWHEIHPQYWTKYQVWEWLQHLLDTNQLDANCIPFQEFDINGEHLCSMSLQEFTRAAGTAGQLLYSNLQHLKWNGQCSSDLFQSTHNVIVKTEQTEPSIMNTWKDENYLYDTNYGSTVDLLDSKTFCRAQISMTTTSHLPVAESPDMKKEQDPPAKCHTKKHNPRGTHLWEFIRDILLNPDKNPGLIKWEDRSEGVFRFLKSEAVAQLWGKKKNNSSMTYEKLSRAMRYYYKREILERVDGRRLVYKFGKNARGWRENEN
Method in brief: as §1

SPI1 = SPI1 (Homo sapiens, UniProt P17947 1-270); conditions: protein: recombinant; tags: N-terminal GST; dsDNA, one strand shown
Method in brief: as §1

SPIB = SPIB (Homo sapiens, UniProt Q01892 1-262); conditions: protein: recombinant; tags: N-terminal GST; dsDNA, one strand shown
Chain of SPIB (Q01892 whole entry): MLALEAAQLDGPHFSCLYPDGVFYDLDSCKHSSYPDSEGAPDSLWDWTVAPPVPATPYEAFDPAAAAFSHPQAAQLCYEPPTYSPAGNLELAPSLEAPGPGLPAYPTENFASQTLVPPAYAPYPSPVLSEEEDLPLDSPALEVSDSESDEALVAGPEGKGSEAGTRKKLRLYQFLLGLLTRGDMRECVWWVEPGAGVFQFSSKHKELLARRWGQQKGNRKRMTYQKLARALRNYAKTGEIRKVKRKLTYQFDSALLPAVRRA
Method in brief: as §1

ELK3 = biological target: T6, ELK3 (Homo sapiens, UniProt P41970 1-407); conditions: protein: recombinant; tags: N-terminal GST; dsDNA, one strand shown
T6 sequence: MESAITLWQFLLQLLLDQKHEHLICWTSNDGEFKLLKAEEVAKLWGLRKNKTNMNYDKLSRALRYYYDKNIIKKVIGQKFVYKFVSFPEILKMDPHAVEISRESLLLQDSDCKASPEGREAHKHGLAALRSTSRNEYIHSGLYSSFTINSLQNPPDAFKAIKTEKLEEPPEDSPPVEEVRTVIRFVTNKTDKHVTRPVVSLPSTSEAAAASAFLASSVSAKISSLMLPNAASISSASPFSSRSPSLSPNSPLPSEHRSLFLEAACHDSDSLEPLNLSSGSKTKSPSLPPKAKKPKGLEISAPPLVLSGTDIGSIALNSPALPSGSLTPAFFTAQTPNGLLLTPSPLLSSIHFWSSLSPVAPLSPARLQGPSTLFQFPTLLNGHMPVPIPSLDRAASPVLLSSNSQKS
Method in brief: as §1

FEV = biological target: T7, FEV (Homo sapiens, UniProt Q99581 1-238); conditions: protein: recombinant; tags: N-terminal GST; dsDNA, one strand shown
T7 sequence: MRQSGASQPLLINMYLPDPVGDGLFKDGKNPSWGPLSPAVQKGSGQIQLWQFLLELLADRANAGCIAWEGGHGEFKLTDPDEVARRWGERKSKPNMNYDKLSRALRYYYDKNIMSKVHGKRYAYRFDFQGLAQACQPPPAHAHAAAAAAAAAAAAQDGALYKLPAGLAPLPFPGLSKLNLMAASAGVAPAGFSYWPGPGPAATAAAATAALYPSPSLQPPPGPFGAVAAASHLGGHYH
Method in brief: as §1

ETV5 = ETV5 (Homo sapiens, UniProt P41161 1-510); conditions: protein: recombinant; tags: N-terminal GST; dsDNA, one strand shown
Chain of ETV5 (P41161 whole entry): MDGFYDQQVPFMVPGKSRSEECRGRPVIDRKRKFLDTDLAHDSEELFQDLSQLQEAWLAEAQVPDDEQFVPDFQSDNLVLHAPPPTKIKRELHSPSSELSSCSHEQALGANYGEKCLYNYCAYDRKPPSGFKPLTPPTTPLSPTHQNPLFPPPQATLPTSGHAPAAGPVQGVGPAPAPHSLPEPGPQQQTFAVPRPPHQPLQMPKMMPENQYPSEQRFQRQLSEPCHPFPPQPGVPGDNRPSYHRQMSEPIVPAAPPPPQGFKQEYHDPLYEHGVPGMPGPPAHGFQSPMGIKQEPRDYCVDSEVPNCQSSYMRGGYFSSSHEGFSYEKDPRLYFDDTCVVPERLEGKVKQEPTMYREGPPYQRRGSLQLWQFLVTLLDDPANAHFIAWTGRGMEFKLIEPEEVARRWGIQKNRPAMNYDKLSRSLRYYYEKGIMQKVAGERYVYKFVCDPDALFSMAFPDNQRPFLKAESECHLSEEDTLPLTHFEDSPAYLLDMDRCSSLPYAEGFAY
Method in brief: as §1

HSF1 = HSF1 (Homo sapiens, UniProt Q00613 1-529); conditions: protein: recombinant; tags: N-terminal GST; chain copies: 3; dsDNA, one strand shown
Chain of HSF1 (Q00613 whole entry): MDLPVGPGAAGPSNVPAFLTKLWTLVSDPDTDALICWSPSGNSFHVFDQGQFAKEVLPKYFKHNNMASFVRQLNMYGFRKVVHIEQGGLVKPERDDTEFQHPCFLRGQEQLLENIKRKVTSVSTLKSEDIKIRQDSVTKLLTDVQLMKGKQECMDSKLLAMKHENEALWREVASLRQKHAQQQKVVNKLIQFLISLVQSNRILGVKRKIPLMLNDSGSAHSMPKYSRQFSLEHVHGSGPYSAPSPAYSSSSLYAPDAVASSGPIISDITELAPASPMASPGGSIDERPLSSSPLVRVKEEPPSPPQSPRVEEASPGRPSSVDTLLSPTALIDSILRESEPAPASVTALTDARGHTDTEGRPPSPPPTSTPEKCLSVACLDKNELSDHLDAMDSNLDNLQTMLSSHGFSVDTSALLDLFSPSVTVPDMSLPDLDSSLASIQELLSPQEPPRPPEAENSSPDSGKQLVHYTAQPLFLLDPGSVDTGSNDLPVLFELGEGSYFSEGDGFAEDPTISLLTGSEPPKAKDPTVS
Method in brief: as §1

SPIC = biological target: T8, SPIC (Homo sapiens, UniProt Q8N5J4 1-248); conditions: protein: recombinant; tags: N-terminal GST; dsDNA, one strand shown
T8 sequence: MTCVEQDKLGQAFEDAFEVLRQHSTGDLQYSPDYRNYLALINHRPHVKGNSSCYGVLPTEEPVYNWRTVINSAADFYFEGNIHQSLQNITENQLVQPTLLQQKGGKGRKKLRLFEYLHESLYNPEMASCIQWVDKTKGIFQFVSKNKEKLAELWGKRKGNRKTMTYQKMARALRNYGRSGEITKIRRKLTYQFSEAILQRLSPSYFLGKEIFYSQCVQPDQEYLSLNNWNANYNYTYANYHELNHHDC
Method in brief: as §1

ELF4 = ELF4 (Homo sapiens, UniProt Q99607 1-663); conditions: protein: recombinant; tags: N-terminal GST; dsDNA, one strand shown
Chain of ELF4 (Q99607 whole entry): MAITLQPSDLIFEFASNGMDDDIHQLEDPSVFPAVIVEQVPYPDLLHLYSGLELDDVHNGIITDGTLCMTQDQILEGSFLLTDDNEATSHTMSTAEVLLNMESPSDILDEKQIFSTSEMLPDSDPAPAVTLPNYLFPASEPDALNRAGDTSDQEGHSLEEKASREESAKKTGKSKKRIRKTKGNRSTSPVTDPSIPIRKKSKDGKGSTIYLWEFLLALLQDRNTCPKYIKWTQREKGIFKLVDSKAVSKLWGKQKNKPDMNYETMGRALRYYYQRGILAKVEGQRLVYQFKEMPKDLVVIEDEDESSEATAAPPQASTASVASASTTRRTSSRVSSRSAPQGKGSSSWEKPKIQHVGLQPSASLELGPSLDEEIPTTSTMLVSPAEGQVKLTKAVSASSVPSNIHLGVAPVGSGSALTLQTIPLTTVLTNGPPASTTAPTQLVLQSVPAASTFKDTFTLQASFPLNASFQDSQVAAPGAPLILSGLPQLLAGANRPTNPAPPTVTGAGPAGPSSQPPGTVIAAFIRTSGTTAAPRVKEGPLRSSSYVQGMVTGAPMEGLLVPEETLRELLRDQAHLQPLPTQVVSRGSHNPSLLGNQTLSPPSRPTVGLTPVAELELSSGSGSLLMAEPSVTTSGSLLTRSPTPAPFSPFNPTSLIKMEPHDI
Method in brief: as §1

ELK4 = biological target: T9, ELK4 (Homo sapiens, UniProt P28324-2 1-405); conditions: protein: recombinant; tags: N-terminal GST; dsDNA, one strand shown
T9 sequence: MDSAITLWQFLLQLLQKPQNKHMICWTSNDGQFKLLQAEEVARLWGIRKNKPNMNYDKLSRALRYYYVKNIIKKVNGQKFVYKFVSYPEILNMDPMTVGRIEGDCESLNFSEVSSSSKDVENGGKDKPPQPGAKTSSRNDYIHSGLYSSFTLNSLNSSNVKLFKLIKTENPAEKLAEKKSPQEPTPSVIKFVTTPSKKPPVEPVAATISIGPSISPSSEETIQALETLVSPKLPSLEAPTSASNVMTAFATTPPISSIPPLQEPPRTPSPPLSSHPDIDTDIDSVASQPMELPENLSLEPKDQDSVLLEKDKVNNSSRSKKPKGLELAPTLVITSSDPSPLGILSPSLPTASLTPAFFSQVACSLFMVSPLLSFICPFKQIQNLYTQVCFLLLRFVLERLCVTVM
Method in brief: as §1

ETV2 = biological target: T10, ETV2 (Homo sapiens, UniProt O00321 1-342); conditions: protein: recombinant; tags: N-terminal GST; dsDNA, one strand shown
T10 sequence: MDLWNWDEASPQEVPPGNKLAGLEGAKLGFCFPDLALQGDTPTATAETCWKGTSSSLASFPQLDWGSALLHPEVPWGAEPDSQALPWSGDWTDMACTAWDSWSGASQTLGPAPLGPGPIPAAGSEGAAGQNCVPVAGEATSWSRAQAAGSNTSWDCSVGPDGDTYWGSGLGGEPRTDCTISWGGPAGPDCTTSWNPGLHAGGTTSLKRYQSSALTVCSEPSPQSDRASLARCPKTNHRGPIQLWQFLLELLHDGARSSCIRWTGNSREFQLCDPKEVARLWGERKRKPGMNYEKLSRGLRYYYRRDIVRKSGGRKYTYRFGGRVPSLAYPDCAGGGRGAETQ
Method in brief: as §1

ELF3 = biological target: T11, ELF3 (Homo sapiens, UniProt P78545 1-371); conditions: protein: recombinant; tags: N-terminal GST; dsDNA, one strand shown
T11 sequence: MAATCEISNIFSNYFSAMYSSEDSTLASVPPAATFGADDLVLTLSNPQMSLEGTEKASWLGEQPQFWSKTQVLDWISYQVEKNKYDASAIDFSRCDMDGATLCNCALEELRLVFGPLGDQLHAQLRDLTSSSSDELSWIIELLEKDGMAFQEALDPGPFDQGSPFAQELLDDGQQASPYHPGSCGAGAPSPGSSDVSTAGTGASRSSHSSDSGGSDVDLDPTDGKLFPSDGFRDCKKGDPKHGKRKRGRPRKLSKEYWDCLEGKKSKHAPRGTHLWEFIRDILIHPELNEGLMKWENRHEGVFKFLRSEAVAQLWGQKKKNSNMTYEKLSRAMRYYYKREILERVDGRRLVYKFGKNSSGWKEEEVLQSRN
Method in brief: as §1

CRX = CRX (Homo sapiens, UniProt O43186 1-299); conditions: protein: recombinant; tags: N-terminal GST; dsDNA, one strand shown
Chain of CRX (O43186 whole entry): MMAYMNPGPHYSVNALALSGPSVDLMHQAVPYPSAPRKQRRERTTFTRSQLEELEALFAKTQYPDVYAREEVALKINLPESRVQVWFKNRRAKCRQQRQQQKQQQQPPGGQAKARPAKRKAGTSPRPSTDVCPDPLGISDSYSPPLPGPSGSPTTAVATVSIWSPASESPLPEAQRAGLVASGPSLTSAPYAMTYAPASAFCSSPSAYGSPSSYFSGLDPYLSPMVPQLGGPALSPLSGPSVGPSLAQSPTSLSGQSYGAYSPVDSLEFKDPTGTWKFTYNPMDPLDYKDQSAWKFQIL
Method in brief: as §1

ETV1 = ETV1 (Homo sapiens, UniProt P50549 1-477); conditions: protein: recombinant; tags: N-terminal GST; dsDNA, one strand shown
Chain of ETV1 (P50549 whole entry): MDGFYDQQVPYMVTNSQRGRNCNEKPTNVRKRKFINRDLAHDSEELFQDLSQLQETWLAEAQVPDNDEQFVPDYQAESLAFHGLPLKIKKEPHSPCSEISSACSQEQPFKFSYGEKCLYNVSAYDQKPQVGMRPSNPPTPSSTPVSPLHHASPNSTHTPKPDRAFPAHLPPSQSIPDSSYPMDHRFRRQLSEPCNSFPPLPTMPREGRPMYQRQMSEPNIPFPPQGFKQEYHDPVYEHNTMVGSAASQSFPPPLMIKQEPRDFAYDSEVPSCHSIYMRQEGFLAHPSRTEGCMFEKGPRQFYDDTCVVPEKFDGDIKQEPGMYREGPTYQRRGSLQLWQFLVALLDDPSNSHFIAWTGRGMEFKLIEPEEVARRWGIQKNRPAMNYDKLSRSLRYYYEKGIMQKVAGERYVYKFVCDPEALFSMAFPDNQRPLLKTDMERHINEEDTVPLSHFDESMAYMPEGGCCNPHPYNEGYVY
Method in brief: as §1

TCCCCT
binding signal (FLI1): 1.59 fold enrichment (6-mer frequency, TF over GST control) | binding signal (ELK1): 1.66 fold enrichment (6-mer frequency, TF over GST control) | binding signal (GABPA): 1.61 fold enrichment (6-mer frequency, TF over GST control) | binding signal (ERG): 1.72 fold enrichment (6-mer frequency, TF over GST control) | binding signal (ELF1): 1.74 fold enrichment (6-mer frequency, TF over GST control) | binding signal (EHF): 1.67 fold enrichment (6-mer frequency, TF over GST control) | binding signal (SPI1): 2.29 fold enrichment (6-mer frequency, TF over GST control) | binding signal (SPIB): 1.8 fold enrichment (6-mer frequency, TF over GST control) | binding signal (ELK3): 1.86 fold enrichment (6-mer frequency, TF over GST control) | binding signal (FEV): 1.71 fold enrichment (6-mer frequency, TF over GST control) | binding signal (ETV5): 1.72 fold enrichment (6-mer frequency, TF over GST control) | binding signal (HSF1): 1.56 fold enrichment (6-mer frequency, TF over GST control) | binding signal (SPIC): 1.88 fold enrichment (6-mer frequency, TF over GST control) | binding signal (ELF4): 1.83 fold enrichment (6-mer frequency, TF over GST control) | binding signal (ELK4): 1.55 fold enrichment (6-mer frequency, TF over GST control) | binding signal (ETV2): 1.57 fold enrichment (6-mer frequency, TF over GST control) | binding signal (ELF3): 1.78 fold enrichment (6-mer frequency, TF over GST control) | binding signal (CRX): 1.92 fold enrichment (6-mer frequency, TF over GST control) | binding signal (ETV1): 1.75 fold enrichment (6-mer frequency, TF over GST control)
